MARV entry inh: Marburg virus entry inhibition | Potency, µM (doses to about 37.8 µM), for inactives: at the top dose activity change, negative = inhibition, actives largely listed as inhibitors | Marburg virus pseudotyped entry inhibition, cell reporter | 300,000 tested, 1.8% active | AID 540276; calls by dose curve; tested in HEK293 cells
Vaccinia mCherry: vaccinia inhibition (mCherry reporter); AID 720579; 310,000 tested, 0.63% active; Potency, µM (titrated, usually from 36.5 µM), for the others: top-dose activity change, negative = inhibition, actives largely listed as inhibitors; Vaccinia virus mCherry reporter infection, fluorescence; calls by dose curve; tested in A549 cells; further: nearly all actives have a fitted effect of over 35% in size
VACV Venus inh: vaccinia inhibition (Venus reporter). 330,000 tested, 0.46% active. Potency, µM (doses to about 36.5 µM), for inactives: top-dose activity change, negative = inhibition, actives largely listed as inhibitors. Vaccinia virus Venus reporter expression, fluorescence; calls by dose curve; tested in A549 cells; further: nearly all actives have a fitted effect of over 30% in size
Lassa entry inh: Lassa virus entry inhibition; Potency, µM (doses to about 37.9 µM), inactives show at the highest dose activity change, negative = inhibition, hits mostly inhibitors; Lassa virus pseudotype entry inhibition, cell reporter; AID 540256; 300,000 tested, 1.2% active; calls by dose curve; tested in HEK293 cells; further: nearly all actives have a fitted effect of over 50% in size
Starred values were filed as active, the others as inactive; [ ] = another dose, or the depositor's remark. The list is not random: actives were taken first. Their share in the collection is about 2.5%. On the % scale 0 is the no-effect control and ±100 the full control effect; potency means the concentration at half of the fitted maximal effect.

Results for COc1ccccc1/C=C/C1(C(=O)NC2CCCC2)CC(=O)N1c1ccc(F)cc1 (stereo not given) ?
MARV entry inh: 5.8µM*; Lassa entry inh: 15µM*

How did COc1ccc(-n2c(CNC(=O)c3cccc(OC)c3OC)nnc2SC)cc1 do in these assays?
Vaccinia mCherry: -11%; VACV Venus inh: 6%

How did CCn1c2c(c(=N)c3c1CCC3)CCCC2 do in these assays?
MARV entry inh: inconclusive; Vaccinia mCherry: inactive; VACV Venus inh: -9%; Lassa entry inh: 16%[46.1 µM]

Results for CCOc1ccccc1N(CC(=O)NC1CCCCC1)S(=O)(=O)c1ccc(C)cc1 ?
MARV entry inh: 3.2µM*; Vaccinia mCherry: -25%; VACV Venus inh: -17%; Lassa entry inh: inconclusive

Results for O=C(C=Cc1ccccc1)c1ccccc1O ?
MARV entry inh: inconclusive; Lassa entry inh: -8%[14.3 µM]

Results for CCN1/C(=C/c2ccc3ccccc3[n+]2CCCS(=O)(=O)[O-])C=Cc2cc(C)ccc21 ?
MARV entry inh: 23%[46.1 µM]; Vaccinia mCherry: 62%; VACV Venus inh: 128%; Lassa entry inh: 14%[46.1 µM]

What do the screens show for `O=[N+]([O-])c1c(NCCCO)cc(SCc2ccco2)c2nonc12`?
MARV entry inh: 2%; Vaccinia mCherry: -4%; VACV Venus inh: -16%; Lassa entry inh: 0%

Results for N=c1c2c(-c3ccccc3)c(-c3ccccc3)oc2ncn1CCN1CCOCC1 ?
MARV entry inh: inconclusive; Lassa entry inh: 1%

What do the screens show for `CCCCCCCCN1[C@@H](CC(C)=O)c2ccc(/C=C/C(C)=O)cc2S1(=O)=O`?
Vaccinia mCherry: -16%; VACV Venus inh: -5%

What do the screens show for `O=C(NC1=C(Cl)CCCC1)NC1CCCCC1Cl` (stereo not given)?
MARV entry inh: 12%[46.1 µM]

Results for Fc1ccc(-n2cc(-c3ccccc3)c3c(=S)nc[nH]c32)cc1 ?
MARV entry inh: inconclusive; Vaccinia mCherry: -5%; VACV Venus inh: -14%; Lassa entry inh: 5µM*

What do the screens show for `COc1cc(/C=C/c2ccc3cccc(O)c3n2)cc(Cl)c1OC`?
MARV entry inh: 4.5µM*; Vaccinia mCherry: inconclusive; VACV Venus inh: 12%; Lassa entry inh: inconclusive

How did Cc1ccc2c(=O)[nH]c(Nc3nc(C)cc(-c4ccccc4)n3)nc2c1 do in these assays?
Vaccinia mCherry: -10%; VACV Venus inh: -26%

What do the screens show for `C=CCOC(=O)N[C@@H](Cc1ccccc1)C(C(=O)OC)=C(C)NCc1ccccc1`?
MARV entry inh: -11%[14.2 µM]

How did CC1(C)Cc2c(c(N3CCOCC3)nc3sc4c(NCc5ccccc5)nnnc4c23)CS1 do in these assays?
MARV entry inh: -11%; Lassa entry inh: inconclusive

What do the screens show for `CCOC(=O)C1=CN(CCc2cn(Cc3ccccc3)nn2)C(=O)NC1c1ccccc1` (stereo not given)?
MARV entry inh: -8%[14.2 µM]

What do the screens show for `CC(=NNC(=S)N1CC2CCC(CC2)C1)c1cccc(C)n1`?
MARV entry inh: inconclusive; Vaccinia mCherry: 4µM*; VACV Venus inh: inconclusive; Lassa entry inh: inconclusive

What do the screens show for `COc1ccc(OC)c(C(=O)c2coc3ccc(OC(C)=O)cc23)c1`?
MARV entry inh: inconclusive; Vaccinia mCherry: -29%; VACV Venus inh: -30%; Lassa entry inh: 11µM*

Results for CCN(CC)S(=O)(=O)c1cc(C)ccc1NC(=S)Nc1cccnc1 ?
MARV entry inh: 11µM*; Vaccinia mCherry: -19%; VACV Venus inh: -19%; Lassa entry inh: inconclusive

Results for Cn1c(=O)[nH]c(=O)c2c1nc(Br)n2CCCSc1nc2ccccc2o1 ?
MARV entry inh: 8.2µM*; Lassa entry inh: -18%

Results for CC(=O)OC[C@H]1O[C@@H](ON=C2C[C@@H](O)[C@@H](O)[C@@H]3[C@H]4C(=O)N(Cc5ccccc5)C(=O)[C@@H]4CC[C@@H]23)[C@H](OC(C)=O)[C@@H](OC(C)=O)[C@H]1OC(C)=O ?
MARV entry inh: -9%[14.2 µM]; Lassa entry inh: inconclusive

What do the screens show for `Cc1ccc(NC(=O)/C(Cl)=C\c2ccccc2)cc1`?
MARV entry inh: 7.9µM*; Vaccinia mCherry: inactive; VACV Venus inh: -21%; Lassa entry inh: 4.5µM*

Results for CCCc1cc(=O)oc2c3c(c4c(c12)OC(C)(C)C=C4)OC(C)C(C)C3O (stereo not given) ?
Vaccinia mCherry: 11µM*; VACV Venus inh: inconclusive

How did COc1cc(=O)n2c(c1C(=O)NCc1ccco1)CCN(Cc1ccc3ccccc3c1)CC2 do in these assays?
Vaccinia mCherry: inactive; VACV Venus inh: -12%

How did CCN(CC)CCOC(=O)C1(C2CCCCC2)CCCCC1 do in these assays?
MARV entry inh: 13µM*; Vaccinia mCherry: -5%; VACV Venus inh: -19%; Lassa entry inh: inconclusive

Results for O=C(/C=C/Nc1ccccc1F)c1cccs1 ?
MARV entry inh: 6.3µM*; Vaccinia mCherry: -13%; VACV Venus inh: -10%; Lassa entry inh: 1.4µM*

What do the screens show for `CCOC(=O)c1c(NC(=O)CCN2CCOCC2)sc(C)c1-c1ccccc1`?
MARV entry inh: inconclusive; Vaccinia mCherry: inactive; VACV Venus inh: -20%; Lassa entry inh: 3.2µM*

Results for CN(C)c1ccc(CCC2C=Cc3ccccc32)cc1 (stereo not given) ?
Vaccinia mCherry: -4%; VACV Venus inh: 4%

What do the screens show for `COc1ccc(/C=C2\SC(=N)N(c3nccs3)C2=O)cc1OC`?
MARV entry inh: inconclusive; Vaccinia mCherry: -15%; VACV Venus inh: -9%; Lassa entry inh: -24%[46.1 µM]

What do the screens show for `Cc1c(C(=O)NCC2(N3CCOCC3)CCCCCC2)cnn1-c1nccc(-c2ccccc2F)n1`?
Vaccinia mCherry: -6%; VACV Venus inh: -13%

What do the screens show for `C=CCc1ccc(OCCCCN2CC(C)CC(C)C2)c(OC)c1` (stereo not given)?
MARV entry inh: 7.1µM*; Vaccinia mCherry: inconclusive; VACV Venus inh: -12%; Lassa entry inh: inconclusive

Results for Cc1ccc(/C=C/c2nc3ccccc3s2)s1 ?
MARV entry inh: inconclusive; Vaccinia mCherry: -7%; VACV Venus inh: -6%; Lassa entry inh: 6.3µM*

What do the screens show for `COc1cccc(Nc2ncc(C#N)c(N)n2)c1`?
MARV entry inh: inconclusive; Vaccinia mCherry: -7%; VACV Venus inh: inconclusive; Lassa entry inh: -10%[46.1 µM]

Results for CCN1CCCC1CNC(=O)c1cnn(-c2nccc(-c3cc(OC)ccc3OC)n2)c1C (stereo not given) ?
Vaccinia mCherry: inactive; VACV Venus inh: -13%

How did COc1ccc2nc(NC(=O)c3cccs3)sc2c1 do in these assays?
MARV entry inh: 6.3µM*; Vaccinia mCherry: inactive; VACV Venus inh: -18%; Lassa entry inh: inconclusive

Results for CN1CCc2c(OCC(=O)N3N=C(c4cccs4)CC3c3ccc(F)cc3)cccc2C1=O (stereo not given) ?
MARV entry inh: inconclusive; Vaccinia mCherry: -10%; VACV Venus inh: -14%; Lassa entry inh: -12%

Results for COc1ccc(C=C(C(=O)c2ccccc2)C(=O)c2ccccc2)cc1 ?
Vaccinia mCherry: inactive; VACV Venus inh: -5%

Results for CC(C)N1CCc2c(sc(NC(=O)C3CCCCC3)c2C(N)=O)C1 ?
Vaccinia mCherry: inconclusive; VACV Venus inh: 13µM*

What do the screens show for `COc1cc(CN2CCOc3ccc(CN4CCC(O)(c5cccnc5)CC4)cc3C2)ccc1F`?
Vaccinia mCherry: -13%; VACV Venus inh: -1%

How did CCCCCCNc1ccc(/C=C/c2ccnc3ccccc23)cc1 do in these assays?
Vaccinia mCherry: -23%; VACV Venus inh: -10%

High-throughput results as filed in PubChem BioAssay.
